p53ts 39C tox – p53ts cell cytotoxicity, nonpermissive temperature; hit rate 1.5% among 130,000; H1299-p53A138V viability at 39C, ATP luminescence, 24 h; Potency, µM (doses to about 46.1 µM), most hits filed as cytotoxic; AID 902; also: nearly all actives have a fitted effect of over 55% in size
p53ts 32C tox – p53ts cell cytotoxicity, permissive temperature | H1299-p53A138V at 32C, ATP luminescence viability, 24 h | hit rate 0.93% among 130,000 | Potency, µM (doses to about 46.1 µM), most hits filed as cytotoxic; also: nearly all actives have a fitted effect of over 55% in size
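Viability by ATPlite luminescence after 24 h compound treatment (up to 46 uM) at the permissive 32C. Cells are H1299 carrying p53 A138V. Scale runs from DMSO basal to 100 uM tamoxifen as full kill; AC50 from Hill fits.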
Imprint erasure – genomic imprint erasure induction | mouse ES Peg3-LacZ reporter, beta-gal luminescence, 40 h | Potency, µM (series often up to 60.7 µM), most hits filed as activators | hit rate 0.02% among 110,000 | AID 1948
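Gelatin-coated wells received 300 freshly trypsinized female ES cells with a Peg3LacZ-Neo reporter on the maternal allele, then incubated 40 hours at 37C. BetaGlo was added for 5 minutes at room temperature before a single luminescence read.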
IkB sig inh – IkB pathway inhibition in ABC-DLBCL cells. ABC-DLBCL IkBa-CBG/CBR dual luciferase ratio, 4 h; response scale: scaled: untreated 0%, proteasome inhibitor 100%. Potency, µM (doses to about 57.1 µM). hit rate 0.04% among 110,000. AID 445; active = well fitted curve in the direction sought with a large enough effect in the signal ratio, not every such curve was filed as active; inconclusive = small, poorly fitted or top-dose-only effect, or a change in a side signal; the % refers to the signal ratio;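 also: the direction sought is a rising ratio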
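Curves were fitted separately to fusion (green), unfused (red) and ratio luminescence, then classed by r2, magnitude and activity. Cells: OCI-Ly3, 4 h compound plus doxycycline at 37C; 10 uM MG-132 defined full response.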
Each line names hits and unclear results; the compound was inactive in the other large screens. A selection: hits, their analogues and other compounds. The true share with any hit is near 1.8%. Unless noted, calls follow the shape of the dose curve; as a rule, active = well fitted curve in the direction sought with a large enough effect; inconclusive = small, poorly fitted or top-dose-only effect, or another doubt; inactive = no such curve, though single readings can be large; an effect the other way counts as inactive or inconclusive.

Cc1ccc(-n2ncc3c(NC4CCCCC4)ncnc32)cc1	p53ts 39C tox 7.9µM, p53ts 32C tox inconclusive, IkB sig inh inconclusive
CCCCn1c(NC(=O)c2ccc(F)cc2)c(C#N)c2nc3ccccc3nc21	IkB sig inh inconclusive
COc1ccc(OC)c2[nH]c(=O)c(CCNC(=O)c3cc4ccccc4o3)cc12	p53ts 39C tox inconclusive, p53ts 32C tox 13µM, IkB sig inh inconclusive
CCOC(=O)c1[nH]c2ccccc2c1NC(=O)c1ccc(Br)cc1	none
O=C(OCC1CO1)C1CCCCC1C(=O)OCC1CO1 (configuration not stated)	p53ts 39C tox 31.6µM
O=C(Cn1c(=O)n(-c2ccccc2)c(=O)c2ccc(C(=O)NCc3ccc4c(c3)OCO4)cc21)Nc1ccc(Br)cc1F	p53ts 39C tox 13µM
O=C(NCc1cccs1)c1ccc(CSc2nc3cccnc3n2Cc2ccccc2)cc1	none (no result: p53ts 39C tox, Imprint erasure, IkB sig inh)
CN(C)C(=O)c1ccc(-c2nc(Nc3ccccc3)c3ccccc3n2)cc1	p53ts 39C tox inconclusive, p53ts 32C tox inconclusive
c1ccc(-c2nnc(-c3ccccn3)nn2)nc1	p53ts 39C tox inconclusive, p53ts 32C tox inconclusive, IkB sig inh inconclusive
CN(C)CCN(Cc1ccco1)C(=O)c1cc2c(s1)-c1ccccc1OC2	p53ts 39C tox 12.6µM
O=C(NCCCN1CCOCC1)c1csc2c1CCCC2	none
COc1ccc(S(=O)(=O)Nc2cccc(-c3ccc(N4CCC(C)CC4)nn3)c2)c(OC)c1	p53ts 39C tox 16µM, p53ts 32C tox 10µM, IkB sig inh inconclusive
Cc1sc2ncnc(Sc3nnnn3-c3ccccc3)c2c1C	p53ts 32C tox inconclusive, IkB sig inh inconclusive
CCn1c(=N)c(C(=O)NCc2cccnc2)cc2c(=O)n3cc(C)ccc3nc21	none
COc1ccc(-c2cn3nc(SCC(=O)Nc4cccc(C)c4C)ccc3n2)cc1	p53ts 39C tox 16µM
CC(=O)c1ccc(S(=O)(=O)Nc2ccc(-c3ccc(N4CCCCC4)nn3)cc2)cc1	p53ts 39C tox 4µM, p53ts 32C tox inconclusive, IkB sig inh inconclusive
CCN(CC)S(=O)(=O)c1nnc(NC(=O)COc2ccccc2)s1	none
COc1ccc(CNC(=O)c2cccc(N3CCCS3(=O)=O)c2)cc1	none
Cc1cc(Nc2ccccc2)nc(-c2ccccc2O)n1	none
O=C(/C=C\Nc1cccc(F)c1)c1ccc2c(c1)OCO2	p53ts 39C tox 10µM, p53ts 32C tox 4µM, IkB sig inh inconclusive
O=C(Nc1ccc(NC(=O)c2ccco2)nc1)c1ccccn1	p53ts 39C tox 12.6µM, p53ts 32C tox 12.6µM, IkB sig inh inconclusive
O=C(CNC(=O)C1CCCCC1)NCCCO	none
O=C(CN1C(=O)CCS(=O)(=O)c2ccccc21)NCc1ccccc1	none
C[C@@H](/C=C\c1cccc(Oc2ccc(F)cc2)c1)N(O)C(N)=O	p53ts 39C tox 32µM, p53ts 32C tox 32µM, IkB sig inh inconclusive
CCC(C(=O)NCCc1ccc(OC)c(OC)c1OC)n1nc(C)c2sc3ccccc3c2c1=O (configuration not stated)	none
COc1ccc2nc3sc(C(=O)Nc4cc(Cl)c(OC)cc4OC)cc3cc2c1	p53ts 39C tox 6.3µM, p53ts 32C tox inconclusive, IkB sig inh inconclusive
CCOc1ccc(-c2cc(CCCC(=O)NCc3cccnc3)no2)cc1	p53ts 39C tox inconclusive, p53ts 32C tox 15.8µM, IkB sig inh inconclusive
Fc1ccc2c(c1)NC(c1ccncc1)=NC(c1cccs1)=N2	IkB sig inh inconclusive
Clc1cccc(-n2ncc3c(NC4CCCCC4)ncnc32)c1	p53ts 39C tox 13µM, p53ts 32C tox inconclusive, IkB sig inh inconclusive
CC(C)CCNC(=O)[C@@H](c1ccccc1)N1Cc2ccccc2C1=O	none
COc1cc(C2c3c(oc4ccc(C)cc4c3=O)C(=O)N2c2cc(C)ccn2)cc(OC)c1OC (configuration not stated)	none
c1ccc(Nc2nc(-c3ccoc3)nc3ccccc23)cc1	Imprint erasure 3.98µM
CC(=O)c1c(C)[nH]c(C)c1C(C)=O	none
Cn1c(NC(=O)c2ccccc2NC(=O)C(C)(C)C)nc2ccccc21	IkB sig inh inconclusive
Cc1cccc(OC(=O)c2cc(-c3ccc4c(c3)OCCO4)on2)c1	p53ts 39C tox 20µM, p53ts 32C tox 20µM, IkB sig inh inconclusive
COC(=O)c1ccc(Nc2nc(-c3ccc(C)cc3)nc3ccccc23)cc1	p53ts 39C tox 12.6µM, p53ts 32C tox inconclusive, IkB sig inh inconclusive
CSc1oc(-c2ccc(F)cc2)nc1S(=O)(=O)c1ccccc1	none
CNCc1ccccc1	none (no result: IkB sig inh)
CCOc1ccc(-c2cc(CCCC(=O)Nc3cccc(OC)c3)no2)cc1	IkB sig inh 3.16µM
CCOc1nc(NCCN2CCOCC2)nc(NC(C)C)n1	none (no result: Imprint erasure, IkB sig inh)
Cc1nc2ccccc2c2oc(C(=O)N3CCN(C(=O)c4ccco4)CC3)cc12	none
CN1CCc2cccc3c2[C@H]1Cc1ccc(O)c(O)c1-3	p53ts 39C tox 6.3µM, p53ts 32C tox 25µM
CC1=C(C(=O)OC2CCCC2)C(c2ccc(F)cc2F)CC(=O)N1 (configuration not stated)	none
CCOCCCNC(=O)CN1C(=O)c2cccnc2Sc2ccccc21	none
CC[C@@H](C)[C@H]1O[C@]2(CC[C@@H]1C)C[C@@H]1C[C@H](C/C=C(/C)[C@H](O[C@@H]3C[C@H](OC)[C@H](O[C@@H]4C[C@H](OC)[C@@H](O)[C@H](C)O4)[C@H](C)O3)[C@@H](C)/C=C\C=C3CO[C@@H]4[C@H](O)C(C)=C[C@@H](C(=O)O1)[C@]34O)O2 (tested in a mixture with another compound)	p53ts 39C tox 13µM, p53ts 32C tox 13µM, IkB sig inh inconclusive
CCN(CC)S(=O)(=O)c1nnc(NC(=O)COc2ccc(Cl)cc2)s1	p53ts 39C tox 16µM, p53ts 32C tox inconclusive, IkB sig inh inconclusive
Cc1nc(-c2cccc(F)c2)sc1CCNC(=O)Cc1ccc(F)cc1	none
COc1ccc(OC)c(NC(=O)Nc2cccc(OCc3cc(=O)n4cc(C)ccc4n3)c2)c1	p53ts 39C tox 6.3µM, p53ts 32C tox 6.3µM, IkB sig inh inconclusive
CCOc1ccc(C(=O)Nc2cc(C)on2)cc1	p53ts 39C tox 3.2µM, p53ts 32C tox 2.5µM
CC(C)S(=O)(=O)c1oc(-c2cccs2)nc1S(=O)(=O)c1ccc(F)cc1	p53ts 39C tox 3.16µM, p53ts 32C tox inconclusive, IkB sig inh inconclusive
O=C(NC1CCCCC1)c1ccc(CSc2nc3cccnc3n2Cc2ccccc2F)cc1	none (no result: p53ts 39C tox, Imprint erasure, IkB sig inh)
COc1cc(C2Nn3c(nnc3-c3ccccc3OC)S2)ccc1O (configuration not stated)	none (no result: Imprint erasure, IkB sig inh)
Cc1nn(CC(=O)Nc2ccc3c(c2)oc2ccccc23)c(=O)c2ccccc12	p53ts 39C tox inconclusive
O=c1oc(-c2cccs2)nc2sc3c(c12)CCCCC3	p53ts 39C tox 10µM, p53ts 32C tox 13µM, IkB sig inh inconclusive
COc1cccc2oc(-c3ccccc3)cc(=O)c12	p53ts 39C tox 7.9µM, p53ts 32C tox 10µM (no result: IkB sig inh)
CN1C(=O)c2ccccc2Sc2ccc(NC(=O)c3ccc(C#N)cc3)cc21	p53ts 39C tox inconclusive, IkB sig inh inconclusive
CCOc1ccc(CCNC(=O)c2cc3cc4cc(OC)ccc4nc3s2)cc1OCC	none
CCN(CC)C(=O)c1c[nH]c2ccc(S(=O)(=O)Nc3cc(C)cc(C)c3)cc2c1=O	none

Assay outcomes as filed in PubChem BioAssay.
